Source: PubChem BioAssay (National Center for Advancing Translational Sciences (NCATS))
TrxR1 substrate – is turned over as a substrate by rat TrxR1 | Potency, µM (highest dose often 114 µM), for the others: at the top dose activity change, negative = substrate turnover | O89049 | purified TrxR1 substrate turnover, NADPH consumption readout | actives 0.01% (n = 390,000); further: potency means the concentration at half of the fitted maximal effect; nearly all actives have a fitted effect of over 50% in size
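Rat TrxR1, dispensed at 90 nM, was prereduced with 400 uM NADPH (final) for 5 min at ~22 deg C, then incubated with compound 15 min before 400 uM selenite. A first-read NADPH fluorescence drop versus no-compound background flagged substrates.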
rTrxR1 inhibitor – inhibitors of rat thioredoxin reductase 1 | actives 1% (n = 390,000) | recombinant rTrxR1, NADPH fluorescence consumption, selenite substrate | AID 588453 | O89049 | Potency, µM (top dose mostly 114 µM), inactives show at the top dose activity change, negative = inhibition, usual class: inhibitors; further: potency means the concentration at half of the fitted maximal effect; nearly all actives have a fitted effect of over 65% in size
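Rat TrxR1 (90 nM in the dispensed reagent) was pre-reduced with 400 uM NADPH for 5 min at room temperature, then incubated with compound for 15 min. After 400 uM selenite was added, NADPH fluorescence (Ex 340/Em 450 nm) was followed for 8 min.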
Giardia kill – Giardia lamblia killing. actives 0.15% (n = 340,000). Giardia lamblia trophozoite viability. AID 540267. activity change, % at 7.66 µM, hits read low; in the data active means activity change below about -80%; inconclusive means between about -30% and that limit;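 further: parasites exposed to compound for two days anaerobically before the ATP read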
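Compounds were tested on trophozoites seeded at 100 cells/well and held 48 hrs at 37 deg C anaerobically. An ATP-based luminescent kit measured the remaining live cells.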
GALK inhibitor – inhibitors of human galactokinase. Potency, µM (doses to about 57.5 µM), for inactives: at the top dose activity change, negative = inhibition, hits mostly inhibitors. AID 1868. Purified GALK, Kinase-Glo residual ATP luminescence. actives 0.007% (n = 270,000); further: potency means the concentration at half of the fitted maximal effect
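Quantitative HTS: GALK 5 nM, ATP 35 uM, galactose 100 uM, 1 h room temperature, then luciferase-based ATP detection.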
FBPA coupling cs – coupling enzyme interference in Giardia aldolase counter-screen | coupling enzyme system counterscreen, AmpLite Red fluorescence | activity change, negative = inhibition, % at 58.2 µM, hits read low | actives 0.67% (n = 290,000); in the data active means activity change below about -30%
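First, compound is pin-transferred into glyceraldehyde-3-phosphate coupling-enzyme reagent at 57.5 uM final and held 10 min at RT. Next, substrate, coupling system and AmpLite Red are added. After 20 min RT, fluorescence (525/598 nm) is read.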
PI4K2A inh – PI4K2A (human) kinase inhibition; Q9BTU6; purified PI4K2A, ADP-Glo luminescence, 1 h; active compounds read low; activity change, negative = inhibition, % at 76.9 µM; actives 0.13% (n = 420,000); AID 1346378; in the data active means activity change below about -50%; inconclusive means mostly about -30% to -49%;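 further: -100% = wells without enzyme as full effect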
Target sequence (Q9BTU6 whole entry, looked up): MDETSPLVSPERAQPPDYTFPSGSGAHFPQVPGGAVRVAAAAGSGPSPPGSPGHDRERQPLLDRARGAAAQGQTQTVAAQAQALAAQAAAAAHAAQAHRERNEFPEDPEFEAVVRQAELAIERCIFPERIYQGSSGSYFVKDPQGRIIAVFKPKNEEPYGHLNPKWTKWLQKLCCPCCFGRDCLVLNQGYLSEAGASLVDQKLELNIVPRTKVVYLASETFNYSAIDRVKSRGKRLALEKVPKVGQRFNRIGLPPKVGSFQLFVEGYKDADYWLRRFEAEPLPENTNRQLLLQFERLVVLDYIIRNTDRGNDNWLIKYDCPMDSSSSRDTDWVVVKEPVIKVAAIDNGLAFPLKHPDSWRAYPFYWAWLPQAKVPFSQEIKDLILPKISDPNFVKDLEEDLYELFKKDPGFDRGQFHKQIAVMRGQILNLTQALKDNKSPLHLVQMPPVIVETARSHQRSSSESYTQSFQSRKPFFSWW
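Compounds are screened against recombinant PI4K2A using PI as substrate and ATP, the latter dispensed at 300 microM. Reactions run one hour at ambient temperature before ADP-Glo detection; full inhibition defined by wells lacking enzyme.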
Starred values were filed as active, the others as inactive; ? = inconclusive; . = not tested or not shown; [ ] = dose if it differs, or a comment. A selection: hits, their analogues and other compounds. The true share with any hit is near 1.5%. Unless noted, the call rests on the fitted dose curve; in most records, active means well fitted curve in the direction sought with a large enough effect; inconclusive means small, poorly fitted or top-dose-only effect, or another doubt; inactive means no such curve, though single readings can be large; an effect the other way counts as inactive or inconclusive. Unless noted, on the % scale 0 is the no-effect control and ±100 the full control effect.

SMILES | TrxR1 substrate | rTrxR1 inhibitor | Giardia kill | GALK inhibitor | FBPA coupling cs | PI4K2A inh
Cc1ccc(/C=C/C(=O)Nc2ccc(Oc3ccccc3)cc2)o1 | 4% | ? | 4 | 1% | -2 | -1
CNc1ccc(Br)cc(C(=O)/C=C/c2ccc(Cl)cc2Cl)c1=O | -2%[57.1 µM] | -68% | 1 | 7% | -15 | -3
CCC[C@@H]1NC(=O)[C@@H](NC(C)=O)CSSC[C@@H](C(N)=O)NC(=O)CNC(=O)[C@H](Cc2c[nH]c3ccccc23)NC(=O)[C@H](CCCN=C(N)N)NC(=O)[C@H](Cc2ccc3ccccc3c2)NC(=O)[C@H](Cc2cnc[nH]2)NC(=O)[C@H](CCCN=C(N)N)NC1=O | . | . | . | . | 7 | .
CC(=NNC(=S)N1CCCC1)c1ccccn1 | . | . | . | . | . | -12
Cc1ccc(C(=O)N2CCc3ccccc32)o1 | -11% | -16% | 31 | 5% | 8 | -30
C=CCN(CC=C)C(=S)Nc1ccc2nsnc2c1 | -7% | -3%[57.1 µM] | 20 | 0% | -54* | -1
CCN1CCC(O)(/C=C/c2ccc(C(C)C)cc2)C(C(=O)/C=C/c2ccc(C(C)C)cc2)C1 (centres undefined) | -14% | 7.9µM* | -11 | . | . | 24
CSc1nnc(-c2ccco2)c(-c2ccco2)n1 | -9% | 16µM* | 6 | -3% | -34* | -13
CCN(CC(=O)NCc1ccc(F)cc1)C(=O)/C=C/c1ccco1 | 3%[0.0914 µM] | ? | 0 | 1% | -40* | 7
CC#CCN1c2ccccc2[C@]23C[C@@H](C(=O)OC)N(S(=O)(=O)c4ccc5c(c4)OCCN5C)C2=NC(C(=O)OC)=C(C(=O)OC)[C@H]13 | . | . | . | . | 1 | .
O=C(O)c1ccc(/C=N\Nc2ccccn2)cc1 | -2%[57.1 µM] | 1%[57.1 µM] | -19 | . | . | -62*
COc1cc(CNC(C)c2ccccc2)cc(Br)c1OCc1ccccc1 (centres undefined) | -1% | 17% | -17 | -3% | 0 | 12
Fc1ccc(C2=CC(c3ccc(Br)o3)n3ncnc3N2)cc1 (centres undefined) | 29% | 7.9µM* | 2 | 3% | 2 | 4
CC(C)N(C1=N/C(=C\c2ccco2)C(=O)N1c1ccccc1)C(C)C | -7% | -34% | 11 | -3% | -2 | -2
O=C(Nc1nccs1)[C@@H]1CC=C[C@@H]2CCN(Cc3ccc(Cl)c(Cl)c3)C(=O)[C@@H]21 | -5% | 1% | . | . | . | .
COc1cc(O)c(C=NN2C(=O)CSC2=S)c(OC)c1 | . | . | . | . | . | 0
Cc1cc(Cl)ccc1NC(=O)CN1C(=O)COc2ccc(S(=O)(=O)Nc3ccccc3)cc21 | -6% | 16% | . | . | . | -2
NC(=O)CSc1oc(-c2ccco2)nc1S(=O)(=O)c1ccc(Cl)cc1 | 12%[0.0914 µM] | ? | 0 | 16% | 0 | -18
COc1cc2c(C(=O)NCc3ccc(C)o3)cn(CC(C)C)c(=O)c2cc1OC | -9% | 20µM* | 16 | . | -2 | -3
CCC(C)S(=O)(=O)c1oc(-c2cccs2)nc1S(=O)(=O)c1ccccc1 (centres undefined) | 16% | 0.71µM* | . | . | . | 30
Cc1ccc(C2=NN(C(=O)CCl)C(c3cccs3)C2)o1 (centres undefined) | 0%[57.1 µM] | 10µM* | -21 | 1% | -1 | 3
C=CCN1c2ccccc2[C@]23C[C@@H](C(=O)OC)N(S(=O)(=O)c4ccc(Br)cc4)C2=NC(C(=O)OC)=C(C(=O)OC)[C@H]13 | . | . | . | . | 3 | .
CCNc1ccc(/C=C/c2ccnc3ccccc23)cc1 | -11% | -10%[0.0914 µM] | . | . | . | .
O=C(Nc1ccc2[nH]ccc2c1)c1ccccc1 | 3% | 14%[57.1 µM] | ? | 9% | -3 | -19
Nc1ccc(Cc2ccc(C=O)cc2)cc1 | 6% | 28% | . | . | . | .
SMILES | TrxR1 substrate | rTrxR1 inhibitor | Giardia kill | GALK inhibitor | FBPA coupling cs | PI4K2A inh
Brc1cccc(Cn2ccc3ccc(-c4ccc5ccn(Cc6cccc(Br)c6)c5c4)cc32)c1 | . | . | . | . | . | 6
Cc1c(CC(=O)NCCCO)c(=O)oc2cc3c(cc12)CCC(C)(C)O3 | 384% | 56µM* | 3 | . | 2 | 2
CCCS(=O)(=O)c1nc(S(=O)(=O)c2ccc(C)cc2)c(NC(C)c2ccccc2)s1 (centres undefined) | 3% | 35µM* | . | . | . | 3
COc1ccc(CCNC(=O)CSc2ccsc2[N+](=O)[O-])cc1OC | -2% | -5% | -89* | -1% | -1 | -9
CCOc1ccc(Cc2c(O)nc(SC)[nH]c2=O)cc1 | . | . | . | . | . | 0
Cn1c(/N=C/c2c(O)ccc3ccccc23)nc2ccccc21 | -12% | -34% | -6 | 0% | -79* | -16
